Pf growth 48h: P. falciparum growth inhibition at 48 hours (one generation); hit rate 5.9% among 310,000; P. falciparum luciferase growth in erythrocytes, 48 h; Potency, µM (series often up to 28.7 µM), for the others: at the top dose activity change, negative = inhibition, actives largely listed as inhibitors; note: potency is the fitted concentration of half-maximal effect
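Firefly luciferase activity from engineered P. falciparum reports growth; inhibitors lower the luminescent signal. Cultures contained 2% hematocrit erythrocytes at 0.1% final parasitemia.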
Giardia FBPA inh: blocks Giardia fructose-bisphosphate aldolase activity; A8B2U2; purified Giardia FBPA; Potency, µM (titrated, usually from 59.6 µM), without a hit: at the top dose activity, negative = inhibition, usual class: inhibitors; hit rate 0.71% among 290,000; AID 2451; note: potency is the fitted concentration of half-maximal effect; nearly all actives have a fitted effect of over 55% in size
Target sequence (A8B2U2 whole entry, looked up): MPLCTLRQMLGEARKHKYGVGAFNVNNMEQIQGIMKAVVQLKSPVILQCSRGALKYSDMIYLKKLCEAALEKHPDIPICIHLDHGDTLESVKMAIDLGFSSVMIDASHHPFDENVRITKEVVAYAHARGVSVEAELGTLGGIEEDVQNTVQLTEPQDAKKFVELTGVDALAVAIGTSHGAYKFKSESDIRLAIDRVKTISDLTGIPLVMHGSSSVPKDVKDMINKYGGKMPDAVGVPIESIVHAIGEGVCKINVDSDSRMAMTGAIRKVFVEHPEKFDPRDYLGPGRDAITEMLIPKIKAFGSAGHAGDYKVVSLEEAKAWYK
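Giardia FBPA (40 nM reagent) was preincubated 10 min at RT with compound (up to 57.5 uM final), then substrate plus GAPDH/TPI/NAD/arsenate coupling system with diaphorase/resazurin was added; resorufin fluorescence (525/598 nm) was read after 20 min.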
Pf growth 96h: P. falciparum growth inhibition at 96 hours; P. falciparum luciferase reporter growth, 96 h; Potency, µM (top dose mostly 28.7 µM), inactives show top-dose activity change, negative = inhibition, hits mostly inhibitors; hit rate 6.9% among 320,000; AID 504834; note: potency is the fitted concentration of half-maximal effect
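P. falciparum expressing integrated firefly luciferase grown in erythrocytes (2% hematocrit, 0.05% parasitemia final) with compounds for 96 hours at 37 C, 5% CO2. Growth inhibition read as loss of luminescence after adding luciferase detection reagent.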
Sm TGR block: S. mansoni TGR enzyme inhibition | purified TGR, DTNB reduction, TNB absorbance 405 nm | Potency, µM (series often up to 114 µM), without a hit: at the highest dose activity change, negative = inhibition, hits mostly inhibitors | hit rate 3% among 360,000 | AID 485364; note: potency is the fitted concentration of half-maximal effect; nearly all actives have a fitted effect of over 60% in size
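Kinetic colorimetric format: TGR-catalysed, NADPH-driven DTNB reduction monitored via TNB absorbance. Enzyme dispensed at 20 nM; compound exposure 15 min at room temperature before reaction start.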
HCMV antiviral: inhibitors of human cytomegalovirus | HFF cells, HCMV-luciferase reporter, 72 h; stronger effect = lower value | activity change, negative = inhibition, % at 57.5 µM | hit rate 4.5% among 410,000; in the data active = activity change below about -60%; inconclusive = no clear call, values can overlap the other calls; inactive = above about -39%
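Human foreskin fibroblasts infected with luciferase-reporter HCMV at MOI 1 PFU/cell, compounds at two doses. Luciferase measured 72 h post infection; normalized to buffer-only basal and Salinomycin (10uM) controls.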
* hit, by the source's call; ? = inconclusive; . = no result given; [ ] = dose if it differs, or a comment. Rows were chosen to be rich in hits. Some 14% of all compounds tested hit in one or more screens of this group. Unless noted, calls come from the whole dose curve; as a rule, active = well fitted curve in the direction sought with a large enough effect; inconclusive = small, poorly fitted or top-dose-only effect, or another doubt; inactive = no such curve, though single readings can be large; an effect the other way counts as inactive or inconclusive. % is set by controls: 0 for no effect and ±100 for the full control effect.

SMILES	Pf growth 48h	Giardia FBPA inh	Pf growth 96h	Sm TGR block	HCMV antiviral
COC(=O)c1ccccc1NC(=O)C1CCN(C(=O)c2ccc(OC)cc2)CC1	0.2%	6.4%	11.7µM*	6.2%	-4.3
COc1ccc(N2C(=O)CC(N3CCCCC3)C2=O)cc1 (centres undefined)	8.2%	6.4%	-29.7%	31.6µM*	-14.7
CC1(C)C2CC[C@]3(C)C(CC=C4[C@@H]5C[C@@](C)(CO)[C@@H](O)C[C@]56C[C@@H](OC6=O)[C@]43C)[C@@]2(C)CC[C@@H]1O (some centres undefined)	.	.	.	.	25.9
O=C(NCc1cccs1)c1csc(COCCO)n1	.	.	.	.	-3.3
COc1ccc(S(=O)(=O)n2ccc(-c3ccc(OCCN(C)c4ccccn4)cc3)n2)cc1	4.65µM*	1.8%	10.4µM*	0.0%	?
C/C(=N/NC(=O)c1nnn(-c2nonc2N)c1-c1ccccc1)c1ccc2c(c1)OCO2	8.1%	5.5%	20.2%	-5.6%	-38.8
C=CCN1C(=O)c2ccc(C(=O)N3CCC(C(N)=O)CC3)cc2C1=O	8.5%	.	6.4%	-32.1%	-86.1*
CCOc1cc(CNc2ccc(O)cc2)cc(Br)c1OCc1ccccc1	.	.	.	-1.2%	-104.4*
O=C(Cn1ncc2c3ccccc3n(Cc3ccccc3)c2c1=O)NCc1ccccc1	.	.	.	5.8%	2.3
COc1cccc(N2CCN(S(=O)(=O)c3ccc4c(c3)N(C(C)=O)CCO4)CC2)c1	-7.4%	14.6%	?	1.6%	-18.9
COc1ncc2nc(-c3cccs3)c(=O)n(CCc3ccccc3)c2n1	.	0.5%	.	.	.
O=S1(=O)C2CC3CCC2(CN1Cc1cccc(F)c1)O3 (centres undefined)	.	8.7%	.	.	.
CS(=O)(=O)c1ccc2nc(NC(=O)c3ccccc3Br)sc2c1	102.0%	-14.0%	168.3%	-3.7%	55.8
C=CCn1c(=O)c2ccccc2n2c(SCC(=O)Nc3sc(C)c(CC)c3C(=O)OCC)nnc12	12.2%	-0.6%	11.7%	-4.9%	9.5
Cc1cc(Cl)ccc1NC(=O)CCS(=O)(=O)c1cc2c(cc1C)NC(=O)CO2	.	.	.	-10.6%	-22.9
CC(C)=NNc1nc2c(c(=O)[nH]c(=O)n2C)n1CCc1ccccc1	-11.3%	-23.2%	-9.1%	-14.9%	?
CC1(C(=O)NS(=O)(=O)c2cccc(F)c2)CCN1C(=O)CC1CCCC1 (centres undefined)	.	.	.	.	48.1
COc1ccc(NC(=O)CN(c2cccc(C)c2C)S(=O)(=O)c2ccccc2)cc1OC	.	.	.	1.6%	-10.7
O=c1[nH]c2ccccc2n1C1CCN(C(c2cc3ccccc3o2)c2nnnn2-c2ccc3c(c2)OCCO3)CC1 (centres undefined)	.	.	.	.	-99.0*
Cc1ccc(NC(=O)Nc2nnc(N3CCCCC3)s2)c(C)c1	.	.	.	1.8%	18.4
Cc1ccc(C)c(N2CCN(C(=O)C3CCCN(c4ncnc5c4nc4n5CCCCC4)C3)CC2)c1 (centres undefined)	9.28µM*	2.9%	?	-19.6%	-69.0*
N#Cc1ccc(-c2ccco2)nc1SCc1ccccc1	1.5%	-0.3%	-3.8%[5.75 µM]	?	-31.3
COC(=O)C(CCSC)NC(=O)C1CCN(c2ncnc3c2nc2n3CCCCC2)CC1 (centres undefined)	.	.	.	0.9%	-100.4*
CCn1c(SCc2ccccc2)nnc1-c1nonc1NC(C)=O	.	.	.	1.9%	-5.1
Cc1nc2sc(C(c3ccco3)N3CC(C)OC(C)C3)c(O)n2n1 (centres undefined)	10.1%	?	?	44.7µM*	29.9

Compound activity from PubChem.
